Data published in PubChem BioAssay AID686978 (National Center for Advancing Translational Sciences (NCATS), 2013).
Among all 420,000 compounds or so, about 64,000 (15%) were called active. Inconclusive results (about 27%) are left out. Not all results are given here. Unmarked numbers belong to inactive results. The call rests on the fitted dose curve; in most records, active means well fitted inhibition curve with a large enough effect; inconclusive means small, poorly fitted or top-dose-only effect; inactive means flat fitted curve, though single readings scatter.

Experiment: qHTS for Inhibitors of human tyrosyl-DNA phosphodiesterase 1 (TDP1): qHTS in cells in absence of CPT; further: nearly all actives have a fitted effect of over 55% in size
Conditions: DT40 Tdp1-/- hTDP1 cells, no CPT, ATP luminescence, 48 h; activity change, negative = growth inhibition: at 46.2 µM (top of the series)
How it was run: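 No-CPT arm: Tdp1-/-;hTDP1 DT40 cells (400/well) plus compounds, incubated ≥48 hr at 37 °C. Readout CellTiter-Glo luminescence.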
On the % scale 0 is the no-effect control and ±100 the full control effect; potency means the concentration at half of the fitted maximal effect.

| SMILES | activity change, negative = growth inhibition [%] | Potency |
| --- | --- | --- |
| c1ccc2cc3[nH]c(CN4CCCCC4)nc3cc2c1 | -10.7 | – |
| COc1ccc(NC(=O)c2cccc(Cl)c2)c[n+]1[O-] | -0.558 | – |
| COc1ccc(/C=C/C(=O)OCC(=O)N2CCN(S(=O)(=O)c3ccc(C)cc3C)CC2)cc1OC | – | 20.6 µM (active) |
| C=CCOc1ccccc1CNn1c(C)n[nH]c1=S | -17.6 | – |
| Cc1ccc(-c2nc(-c3ccncc3)no2)c(C)c1 | 2.69 | – |
| Cc1nn(C)c(Oc2ccc(Cl)cc2)c1C=O | -24.7 | – |
| CCOCCCNC(=O)c1cn(CC)c2ccc(S(=O)(=O)N3CCc4ccccc4C3)cc2c1=O | – | 16.4 µM (active) |
| O=c1nc2s/c(=C\c3ccco3)c(=O)n2nc1Cc1ccccc1 | -27.8 | – |
| CN1CCN(C(=O)c2ccc(-c3ccc(Br)cc3)o2)CC1 | -18.3 | – |
| Cc1cccc(CCNC(=O)c2ccc3c(c2)nc2n3CCC(C)C2)c1 (stereo not drawn) | – | 18.4 µM (active) |
| NS(=O)(=O)c1ccc(CCNC(=O)c2nc(CS(=O)(=O)c3ccc(Cl)cc3)no2)cc1 | 2.72 | – |
| Cc1cccc(N=C2SC(C)CN2C(=O)CN2C(=O)NC3(CCCC3)C2=O)c1 (stereo not drawn) | -6.89 | – |
| CCc1ccc(NC(=O)Cn2nnc(C(=O)NCc3ccc4c(c3)OCO4)c2N)cc1 | -16.8 | – |
| Nc1cccc(OCCCCCOc2cccc(N)c2)c1 | – | 16.4 µM (active) |
| COc1ccc2oc(=O)cc(CN3CCOCC3)c2c1 | 11.8 | – |
| NC(=O)C1CCN(C2OC(=O)c3ccccc32)CC1 (stereo not drawn) | -8.31 | – |
| CCC(C)(C)n1nnnc1C(c1ccc(OC)c(OC)c1)N1CCN(C(=O)c2ccco2)CC1 (stereo not drawn) | 1.91 | – |
| O=C(Nc1cccc2c1N(C(=O)c1ccco1)CCC2)c1ccco1 | 1.69 | – |
| O=C(Nc1ccccc1)c1ccc(NC(=O)c2cccs2)cc1 | 2.02 | – |
| COC(CCN(C)C)(c1ccccc1)c1ccccc1 | -6.55 | – |
| C[C@H]1CN([C@@H](C)CO)C(=O)CCCn2nncc2CO[C@@H]1CN(C)Cc1ccc(Oc2ccccc2)cc1 | – | 18.4 µM (active) |
| Cc1cccc(NC(=O)c2ccccc2NC(=O)C(C)(C)C)n1 | -13.1 | – |
| CCOC(=O)c1ccc(NC(=O)c2csc3c2CCCCC3)cc1 | – | 14.6 µM (active) |

| SMILES | activity change, negative = growth inhibition [%] | Potency |
| --- | --- | --- |
| COc1ccc(-n2c(C)nc3c(cnn3-c3ccc(F)cc3)c2=O)cc1 | – | 16.4 µM (active) |
| Cc1cc(=O)[nH]c(SCc2cc(Cl)ccc2OC(F)F)n1 | -17.1 | – |
| O=c1[nH]c(NCCO)nnc1Cc1ccc(Cl)cc1 | -10.1 | – |
| CCOC(=O)c1cnn(Cc2ccccc2Cl)c1N | -12.2 | – |
| CCOC(=O)C1(C)CCCN(C(=O)c2ccc(F)c(Cl)c2)C1 (stereo not drawn) | – | 20.6 µM (active) |
| CC(=O)Nc1ccc(S(=O)(=O)N2CCC(NC(=O)c3ccccc3)CC2)cc1 | -9.1 | – |
| Cc1cc(C)cc(NC(=O)Cn2cnc3c(nnn3Cc3ccc(F)cc3)c2=O)c1 | 0.0292 | – |
| CSc1nsc(NC(=O)Nc2ccccc2)n1 | – | 20.6 µM (active) |
| O=C(O)c1ccc(/C=N/Nc2nc(N3CCCCC3)nc(N3CCCCC3)n2)cc1 | -9.34 | – |
| COC(=O)c1ccc(S(=O)(=O)N2CCc3ccccc3C2)cc1 | -27.5 | – |
| Cc1ccc2nc(COc3cccc(NC(=O)c4cccc(Cl)c4)c3)cc(=O)n2c1 | -22.2 | – |
| COc1cc(S(=O)(=O)N2CCN(C(=O)C3CC3)CC2)ccc1NC(C)=O | 19.7 | – |
| O=C(Nc1ccc(NC(=O)c2cccs2)cc1)c1ccc2ccccc2c1 | 1.73 | – |
| CC(=O)Nc1ccc(CC#N)cc1 | 10.2 | – |
| CC1CN(c2cc(=O)n(Cc3ccc(F)cc3)c(=O)[nH]2)CC(C)O1 (stereo not drawn) | -0.502 | – |
| COc1ccc(S(=O)(=O)N2CCCCC2)cc1Br | -14.8 | – |
| O=C1NC(c2ccccc2)CCC1(Cl)Cl (stereo not drawn) | -3.73 | – |
| CC(C)c1cc(C(=O)N(C)C2CCCN(Cc3ccccc3F)C2)n(C)n1 (stereo not drawn) | – | 25.9 µM (active) |
| CC1C(O)CC2C(C(=O)O)=CO[C@@H](O[C@H]3OC(CO)C(O)C(O)C3O)C21 (stereo partly drawn) | -11.8 | – |
| Cn1c(Cc2cccs2)nnc1SCC(=O)Nc1ccccc1 | 8.9 | – |
| Cc1nc(NNC(=O)c2ccccc2)cc(-c2ccccc2)n1 | -10.7 | – |
| COc1ccc(-c2nc(S(=O)(=O)c3ccccc3)c(N3CCCCC3)o2)cc1 | – | 18.4 µM (active) |
| CCCCCCCCOC1OC(CO)C(O)C(O)C1NC(C)=O (stereo not drawn) | -3.29 | – |

| SMILES | activity change, negative = growth inhibition [%] | Potency |
| --- | --- | --- |
| Cc1ccc(S(=O)(=O)NCCC(=O)NCc2ccc(Cl)cc2)cc1C | -9.55 | – |
| CCOC(=O)c1oc2ccccc2c1NC(=O)c1cccs1 | 2.22 | – |
| Cc1ccc(NC(=O)C(C)OC(=O)Cc2c[nH]c3ccccc23)cc1S(=O)(=O)N1CCOCC1 (stereo not drawn) | -5.52 | – |
| O=C(Oc1ccc(C(=S)N2CCOCC2)cc1)c1ccc(F)cc1 | -29.3 | – |
| Cc1ccc(OCC(=O)N2CCN(C(=O)c3cccnc3)CC2)cc1 | -10.2 | – |
| COc1ccc(S(=O)(=O)NC(C)C(=O)N2CCCCCC2)cc1 (stereo not drawn) | 12.3 | – |
| COc1ccc(CNc2nc(NCc3ccc(OC)cc3)c3ncn(C4CCCC4)c3n2)cc1 | – | 2.31 µM (active) |
| CN(CCO)S(=O)(=O)c1ccc2c(c1)C(=O)c1cc(S(=O)(=O)N(C)CCO)ccc1-2 | -2.04 | – |
| O=C(CSc1ccccc1)Nc1cc(Cl)ccc1Oc1ccccc1 | -19.9 | – |
| CC(NC(=O)COC(=O)c1ccc2c(c1)OCO2)c1ccccc1 (stereo not drawn) | 2.55 | – |
| CCn1c(NCCc2ccc(OC)c(OC)c2)nc2c1c(=O)n(C)c(=O)n2C | – | 7.31 µM (active) |
| COc1cc(/C=C2/C(=O)ON=C2C)ccc1OCc1cccc(F)c1 | – | 16.4 µM (active) |
| O=C(CCC(=O)OCc1ccc(Cl)cc1)Nc1ccccc1 | -0.379 | – |
| CC1CN(C(=O)COC(=O)c2cccc(NS(=O)(=O)c3ccccc3)c2)CC(C)O1 (stereo not drawn) | -19.5 | – |
| CN(C)C(=O)c1ccc(-c2cncnc2NC2CCNCC2)cc1 | -0.0941 | – |
| CC1CCCC(C)N1/N=C/c1ccccc1OC(F)F (stereo not drawn) | -23.5 | – |
| CCNc1c(NS(=O)(=O)c2ccc(C3CCCCC3)cc2)c(=O)oc2ccccc12 | – | 16.4 µM (active) |
| CCOC(=O)c1c(NC(=O)/C=C/c2ccc(OC)cc2)sc2c1CCC(C)C2 (stereo not drawn) | -5.43 | – |
| COc1ccc(NC(=S)N2CCC(NC(=O)c3cccc(F)c3)CC2)cc1 | -22.5 | – |
| Cc1ccc(S(=O)(=O)N2CC(=O)Nc3ccccc32)cc1C | -3.91 | – |
| CC(=O)c1ccc(OCC(=O)N(C)C2CCS(=O)(=O)C2)cc1 (stereo not drawn) | -0.124 | – |
| COc1ccccc1C(=O)NC(=O)COC(=O)c1ccco1 | -4.23 | – |
